21 compounds from PubChem BioAssay (Tox21) can be followed below.

Assay [1] in a line: A CellTox Green Cytotoxicity Assay to monitor cytotoxicity in HEK293 cells - 32 hour (AID 1224881). Further: nearly all actives have a fitted effect of over 40% in size. In short, it runs like this: (§1)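 Read-out: fluorescence of a cell-impermeant cyanine dye staining DNA of dead cells, proportional to cytotoxicity. HEK293, 600 cells/well with reagent, compound (23 nL DMSO) added after 5 h; reads at 0, 8, 16, 24, 32, 40 h.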
A short description of assay [2]: A CellTox Green Cytotoxicity Assay to monitor cytotoxicity in HepG2 cells - 0 hour (AID 1224882). Further: nearly all actives have a fitted effect of over 35% in size. In short, it runs like this:
(§2)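 HepG2, 600 cells/well premixed w/ CellTox Green; 5 h settle, 37 C/5% CO2; pintool cpd add (DMSO); 37 C, 40 h; fluorescence read at 0, 8, 16, 24, 32, 40 h.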

Assay [3] in a line: A CellTox Green Cytotoxicity Assay to monitor cytotoxicity in HepG2 cells - 32 hour (AID 1224883). Further: nearly all actives have a fitted effect of over 50% in size. The method in brief:
as §2

Assay [4] in a line: A CellTox Green Cytotoxicity Assay to monitor cytotoxicity in HEK293 cells - 8 hour (AID 1224884). Further: nearly all actives have a fitted effect of over 35% in size. In short, it runs like this:
as §1

The nature of assay [5]: qHTS RealTime-Glo MT Cell Viability Assay in HepG2 cells - 16 hour (AID 1224885). Further: nearly all actives have a fitted effect of over 50% in size. In short, it runs like this:
(§3)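 Cells + NanoLuc/prosubstrate dispensed (600 cells/well) → 5 h at 37 C/5% CO2 → compounds in DMSO transferred → 40 h incubation at 37 C, luminescence read at 0, 8, 16, 24, 32, 40 h.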

Assay [6] is described as follows: qHTS RealTime-Glo MT Cell Viability Assay in HEK293 cells - 24 hour (AID 1224886). Further: nearly all actives have a fitted effect of over 50% in size. In short, it runs like this:
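Tox21 10K qHTS, HEK293, 600 cells/well, RealTime-Glo reagent co-dispensed with cells; 5 h preincubation, compound by pintool, 37 C, luminescence at 0–40 h.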
In general terms: qHTS replaces the single test concentration by a dilution series.

A short description of assay [7]: qHTS RealTime-Glo MT Cell Viability Assay in HEK293 cells - 8 hour (AID 1224887). Further: nearly all actives have a fitted effect of over 50% in size. In short, it runs like this:
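Luminescence readout at each listed time point; HEK293, 600 cells/well, RealTime-Glo MT reagent added with cells; compounds pinned (23 nL in DMSO) after 5 h at 37 C; continuous culture at 37 C.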

Assay [8] is described as follows: A CellTox Green Cytotoxicity Assay to monitor cytotoxicity in HEK293 cells - 16 hour (AID 1224888). Further: nearly all actives have a fitted effect of over 35% in size. The method in brief: as §1
Assay [9] in a line: qHTS RealTime-Glo MT Cell Viability Assay in HepG2 cells - 0 hour (AID 1224889). Further: nearly all actives have a fitted effect of over 50% in size. In short, it runs like this:
as §3

The nature of assay [10]: A CellTox Green Cytotoxicity Assay to monitor cytotoxicity in HepG2 cells - 8 hour (AID 1224890). Further: nearly all actives have a fitted effect of over 45% in size. The method in brief: as §2

Results filed as inconclusive are left out. Where a structure was tested more than once in an assay, its records may differ in their call. Active and inactive are the calls of the source. The call rests on the fitted dose curve; in most records, active means well fitted curve in the direction sought with a large enough effect in the repeat runs; inconclusive means weak or mixed curves; inactive means no such curve, though single readings can be large; an effect the other way counts as inactive or inconclusive.
Potency means the concentration at half of the fitted maximal effect.

Regarding `CS(=O)(=O)c1ccc(C(=O)C2C(=O)CCCC2=O)c([N+](=O)[O-])c1`, the Potency in assay [1] is 44.4 µM (active); in [2], 39.6 µM (active); in assay [3] it was 44.4 µM (active); in [4] it was 44.4 µM (active); in assay [6], 25 µM (active); in assay [7] it was 21.4 µM (active). For the same compound, the figures for the Potency in assay [8] and in assay [10] were 44.4 µM (active) and 39.6 µM (active), respectively. The Potency entry in assay [5] and in assay [9] was “inactive” in each case.

On to `CCc1nn(C)c(C(=O)NCc2ccc(C(C)(C)C)cc2)c1Cl`, for which the Potency entry in [1], in [2], in assay [3], in assay [4], in assay [5] and in assay [8] was “inactive” each time. The Potency result in assay [9] and in [10] was “inactive” throughout. The Potency in assay [6] was 0.049 µM (active); in assay [7], 4.36 µM (active).

With `FC(F)(F)c1cccc(C2=CCN(CCc3ccc4ccccc4c3)CC2)c1`, the Potency result in [1], in assay [2], in assay [3], in assay [4], in [5] and in assay [6] was “inactive” in each case. Also, the Potency result in assay [7], in assay [8], in assay [9] and in [10] was “inactive” throughout.

Consider `S=C=Nc1cccc2ccccc12`, for which the Potency entry in assay [1], in assay [2], in assay [3], in [4], in [5] and in assay [6] was “inactive” each time. Further, the Potency result in assay [8], in assay [9] and in assay [10] was “inactive” in each case. The Potency in assay [7] is 21.7 µM (active).

Consider `BrCC(Br)c1ccccc1` (stereo not drawn), for which the Potency result in [1], in assay [2], in [3], in assay [4], in [5] and in assay [6] was “inactive” in each case. Moreover, the Potency entry in assay [7], in [8], in assay [9] and in assay [10] was “inactive” each time.

Turning to `CCCCCCCCCCCCCN1CC(C)OC(C)C1` (stereo not drawn), the Potency result in assay [1], in assay [2], in assay [3], in assay [4], in assay [5] and in [6] was “inactive” each time. Also, the Potency result in [7], in [9] and in assay [10] was “inactive” in each case.

On to `CCCCCCCCCCBr`, for which the Potency result in assay [1], in [2], in [3], in assay [4], in assay [5] and in [6] was “inactive” throughout. For the same compound, the Potency entry in assay [7], in assay [8], in [9] and in [10] was “inactive” each time.

With `O=C1C=CC(=O)c2ccccc21`, the Potency was 6.16 µM (active) in [1]; 12.3 µM (active) in [3]; 19.5 µM (active) in assay [5]; 5.49 µM (active) in assay [6]; 6.16 µM (active) in [7]; 15.5 µM (active) in assay [10]. For the same compound, the Potency entry in assay [2], in assay [4] and in assay [8] was “inactive” throughout.

Consider `CC(c1ccc(O)cc1)c1ccc(O)cc1`, for which the Potency entry in assay [1], in assay [2], in assay [3], in assay [4], in assay [5] and in assay [7] was “inactive” in each case. Also, the Potency entry in assay [8], in [9] and in assay [10] was “inactive” each time. Moreover, the Potency in assay [6] is 45.9 µM (active) and inactive.

With `CCCSP(=O)(OCC)SCCC`, the Potency result in assay [1], in assay [2], in assay [3], in assay [4], in assay [5] and in assay [6] was “inactive” in each case. Moreover, the Potency entry in assay [7], in [8] and in assay [10] was “inactive” each time.

Regarding `CC(C)(C)OO`, the Potency entry in assay [1], in assay [2], in assay [3], in [4], in [5] and in assay [6] was “inactive” in each case. In addition, the Potency result in assay [7], in [9] and in assay [10] was “inactive” throughout.

With `CCCCCCCCCCCCCCC(Br)C(=O)O` (stereo not drawn), the Potency result in assay [1], in assay [2], in assay [4], in assay [5], in assay [6] and in assay [7] was “inactive” throughout. Besides, the Potency entry in [8], in assay [9] and in assay [10] was “inactive” throughout. Further, the Potency in [3] was 17.4 µM (active).

For the compound `CCCCCCCCCC[N+](C)(C)CCCCCCCCCC`, the Potency in assay [1] was 17.4 µM (active); in assay [3], 9.77 µM (active); in assay [4], 17.4 µM (active); in [5] it was 11 µM (active); in assay [6] it was 1.74 µM (active); in assay [7], 21.9 µM (active). Moreover, the Potency in assay [8] is 17.4 µM (active); in assay [10] it was 19.5 µM (active). Besides, the Potency result in assay [2] is “inactive”.

For the compound `C1CCC2CCCCC2C1` (stereo not drawn), the Potency entry in assay [1], in [2], in assay [3], in assay [4], in assay [5] and in assay [6] was “inactive” in each case. Moreover, the Potency result in assay [7], in assay [8], in assay [9] and in assay [10] was “inactive” each time.

Turning to `COCC(=O)N(c1c(C)cccc1C)[C@H](C)C(=O)OC`, the Potency result in assay [1], in assay [2], in assay [3], in assay [4], in assay [5] and in [6] was “inactive” in each case. The Potency result in assay [7], in assay [9] and in assay [10] was “inactive” throughout.

As to `COC[C@H](C)N(C(=O)CCl)c1c(C)csc1C`, the Potency entry in assay [1], in assay [2], in assay [3], in [4], in assay [5] and in assay [6] was “inactive” in each case. The Potency result in assay [7], in assay [8], in assay [9] and in assay [10] was “inactive” in each case.

For `Oc1ccccc1Br`, the Potency entry in [1], in assay [2], in assay [3], in assay [4], in [5] and in assay [6] was “inactive” throughout. The Potency result in [7], in [8], in assay [9] and in assay [10] was “inactive” throughout.

Take `CCOP(=S)(OCC)SCS(=O)(=O)C(C)(C)C`: the Potency entry in assay [1], in [2], in assay [3], in [4], in assay [5] and in [6] was “inactive” each time. Besides, the Potency entry in assay [7], in assay [8] and in assay [10] was “inactive” in each case.

Turning to `N#CCCO`, the Potency entry in assay [1], in assay [2], in [3], in [4], in [5] and in assay [6] was “inactive” throughout. The Potency entry in assay [7], in [8], in assay [9] and in [10] was “inactive” throughout.

Turning to `[Hg+2].[I-].[I-]`, the Potency is 21.9 µM (active) in assay [1]; 7.76 µM (active) in [3]; 49 µM (active) in [4]; 11 µM (active) in assay [5]; 3.09 µM (active) in [6]; 6.16 µM (active) in [7]. The Potency in [8] was 43.6 µM (active); in assay [9] it was 24.5 µM (active); in assay [10], 15.5 µM (active). For the same compound, in [2], the Potency result was “inactive”.

Turning to `COC12CC[C@@]3(C[C@@H]1C(C)(O)C(C)(C)C)[C@H]1Cc4ccc(O)c5c4[C@@]3(CCN1CC1CC1)[C@H]2O5` (stereo partly drawn), the Potency is 38.6 µM (active) in assay [1]; 38.6 µM (active) in assay [3]; 24.4 µM (active) in [4]; 43.4 µM (active) in assay [5]; 34.4 µM (active) in assay [6]; 38.6 µM (active) in [7]. The Potency was 21.7 µM (active) in assay [8] and 43.4 µM (active) in [10]. The Potency result in assay [2] and in assay [9] was “inactive” in each case.
